Source: ChEMBL document CHEMBL4513216, “Probing the Open Global Health Chemical Diversity Library for Multistage-Active Starting Points for Next-Generation Antimalarials” (ACS Infect Dis, 2020)
Hit rate of the full screen: of about 68,000 compounds, about 2,700 (4%) showed an effect of 50% or more. Many of the other results were omitted from the sample, so strong results are more common in it than they were.

What follows are compounds tested on Plasmodium berghei (assay: Screen against P. berghei liver stage (PbLuc), transformed with Luciferase, at 2uM). Conditions: tested at 2 uM.
Format: functional, HepG2

Structure (SMILES) | INHIBITION
COc1ccc(NC(=O)c2nc3ccccc3n(C)c2=O)cc1OC | 9.85%
Cn1nccc1C(=O)N1CCC(n2cc(-c3ccsc3)nn2)CC1 | 15.68%
COc1cccc(-c2cc(NCC(=O)O)nc3[nH]ccc23)n1 | 74.44%
Cc1c(Br)cc2c(c1C)OCC(N(C)C)C2=O (centres undefined) | -5.64%
CCc1nnc(CN2CCC(C3CCCCCN3C(C)=O)CC2)o1 (centres undefined) | -5.58%
CCN1CC2(CCN(CC3COCCO3)CC2)OC1=O (centres undefined) | 65.1%
Cc1c(Cl)c(CN2CCCC2Cn2cncn2)nc2ccccc12 (centres undefined) | -8.32%
CS(=O)(=O)Cc1ccc(C(=O)N2CCCC(n3cncn3)C2)o1 (centres undefined) | 12.7%
CCN(Cc1cccc(C(=O)Nc2c(C)cnn2C)c1)[C@H]1COC[C@@H]1O | 20.36%
NCC(c1ccc(Cl)cc1)N1CCc2sccc2C1 (centres undefined) | -5.59%
COc1ccccc1-c1cc(NC(=O)CCS(=O)(=O)C2CCCC2)[nH]n1 | -43.66%
COc1cc(NCCCSc2nnc(C)s2)ncn1 | -29.43%
CC(C)c1nc(CSc2nnc(-c3cccs3)n2CC(N)=O)no1 | 51.4%
CS(=O)(=O)N1CCN2C(=O)N(C3CCOCC3)C[C@H]2C1 | 35.89%
O=C1C[C@@H]2CC[C@H](CN1)N2C(=O)CCCc1ccc(Cl)cc1 | -29.06%
Cc1nc(CNC(=O)NCCc2ccc(N(C)C)cc2)cs1 | 12.88%
O=C(NCCN1CCCCC1=O)C1CCC(=O)N(C2CCCC2)C1 (centres undefined) | 54.29%
Cc1ccsc1C(=O)NC1CCS(=O)(=O)c2ccccc21 (centres undefined) | -15.77%
CN1CCN(C(=O)C2(S(C)(=O)=O)CCCC2)Cc2ccccc21 | -21.76%
NC(=O)C1CCN(C(=O)c2cccn2Cc2cccs2)C1 (centres undefined) | -8.9%
Cc1ccc(NC2CCN(C(=O)c3sccc3C3CC3)CC2)nn1 | 3.38%
CN(C)CCN(C)C(=O)Cn1cccc2cc(-c3ccc(F)cc3)nc1-2 | 31.81%
CCc1cnc(CN(C(C)=O)C2CCN(CCc3ccccc3)C2)o1 (centres undefined) | 51.94%
COc1cncc(-n2ccnc2-c2ccc(C(=O)O)s2)c1 | 48.58%
CN1CCS(=O)(=O)[C@@H]2CCN(C(=O)CC(C)(C)C)CC[C@@H]21 | 50.17%

Structure (SMILES) | INHIBITION
CC(=O)NCCc1cc(N2CCN(C(C)=O)CC2)nc(C2CC2)n1 | 51.61%
COc1cccc(CNC(=O)CCC2=Nc3ccccc3S(=O)(=O)N2)c1 | -1.65%
O=C(COC[C@@]12CCC[C@@H]1CN(C1CCCC1)C2)N1CCCC1 | -9.14%
O=C(Cn1cnc(NC(=O)CC2CCCC2)n1)NCc1ccccc1 | 67.59%
O=C(CN1CCCC1)N1CCCC(CNS(=O)(=O)Cc2ccccc2)C1 (centres undefined) | -4.77%
Cc1oc(C(=O)O)cc1S(=O)(=O)Nc1ccc(Cl)c(Cl)c1 | 16.79%
Cc1n[nH]c(C)c1C1CCCN1C(=O)c1cc(Br)c[nH]1 (centres undefined) | 56.21%
Cc1ccc(NS(=O)(=O)c2cc3c(c(C(=O)O)c2)OCCO3)c(F)c1 | 57.95%
N#CCCN(c1ccccc1)S(=O)(=O)CC1CCCCO1 (centres undefined) | 16.87%
Cc1cc(S(=O)(=O)Nc2onc(C)c2C)sc1C | 36.28%
Cc1cccc(C(=O)NC2CCN(c3cnn(C)c3)C2=O)c1C (centres undefined) | 13.53%
OCCN(Cc1ccccc1)Cc1nc(-c2ccc3c(c2)OCO3)no1 | -48.83%
Cc1ccc(CN2CC[C@H]3[C@H]2CC(=O)N3c2ccsc2)o1 | 43.05%
COC(=O)C1CCCN1CC(=O)NCc1ccc(OCC(N)=O)cc1 (centres undefined) | -6.33%
COc1cccc(N2CCN(C(=O)C(C)Oc3ccccc3)CC2=O)c1 (centres undefined) | 24.28%
CCN(Cc1cnn(C)c1)C[C@H]1CC[C@@H](Cc2ccc(OC)nc2)O1 | -6.22%
CC(=O)N1CCc2nc(N3CCCC3)nc(C)c2C1 | 15.57%
O=C(Cn1cc(Cl)cn1)N1CCCC(c2cc3ccccc3cn2)C1 (centres undefined) | 36.98%
N#Cc1cc(CSCCN2CCOCC2)ccc1F | 39.71%
Cn1cc(CN2CCN(CC3(c4ccccc4)CC3)CC2)cn1 | 27.03%
CC(C)(C)NC(=O)C1CSCN1S(=O)(=O)c1cccc(F)c1 (centres undefined) | 7.74%
Cn1nc(C2CCCN(Cc3ccc(F)c(F)c3)C2)c2nccnc21 (centres undefined) | 38.65%
O=C(c1ccc(=O)[nH]n1)N1CCCC(O)(CN2CCC(F)(F)CC2)CC1 (centres undefined) | 23.7%
Cc1ccccc1C(=O)NCCCN1CCc2ccccc2C1 | -13.46%
CC(C)C(NC(=O)Cn1ccc(=O)n(C)c1=O)c1ccc(F)cc1 (centres undefined) | -56.99%

Structure (SMILES) | INHIBITION
O=C(Nc1cccc(CNCc2cccs2)c1)C1CC1 | 62.82%
COCc1nnc(C(=O)N(C)Cc2cnc3ccccn23)o1 | 80.13%
COc1ccc2c(c1)CCN(Cc1cscn1)CC2 | 1.54%
CC(=O)N1CCC(c2cc(Nc3ncccn3)nc(C)n2)C1 (centres undefined) | 31.98%
CC(C)c1nc(CN2CCCC(Cn3cncn3)C2)cs1 (centres undefined) | 5.52%
O=C(NCC1CC1)C1CN(Cc2ccncc2)Cc2ccnn2C1 (centres undefined) | 7.55%
NC1CCCCN(Cc2cc(-c3ccccc3OC(F)(F)F)no2)C1 (centres undefined) | 28.63%
c1ccc(CCNC2CCc3ncnn3C2)nc1 (centres undefined) | -56.99%
CN(C)C(CNCc1nc(-c2ccsc2)no1)c1ccsc1 (centres undefined) | 6.82%
CC(Cn1cc(Br)cn1)C(=O)Nc1ccc(C(N)=O)cc1 (centres undefined) | -34.79%
O=C(NCCO)c1coc(Cn2cnc3ccccc32)n1 | 5.82%
CCCN1CCN(Cc2cccc(OC(C)C)c2)[C@H]2CS(=O)(=O)C[C@H]21 | 5.86%
Cc1cccc(N(C)S(=O)(=O)c2cc(C(=O)O)cs2)c1 | 68.24%
CCc1ncncc1C(=O)NCCNS(=O)(=O)c1ccc(C)cc1 | -41.64%
CCCNC(=O)c1nn(CC)cc1Cl | -40.28%
CCCc1cnc(C)nc1NCCc1nc(C)cc(=O)[nH]1 | 20.14%
CCc1ccc(S(=O)(=O)Nc2cn(C)cc(Br)c2=O)cc1 | 11.28%
CCNC(=O)N1CCc2ccc(NC(=O)C(C)c3ccsc3)cc21 (centres undefined) | -44.17%
Cc1cc(NC(=O)N2CCOC(C(N)=O)C2)ccc1Br (centres undefined) | 29.89%
Cc1nc(-c2cc(F)c3c(c2)CC(CN)O3)c[nH]1 (centres undefined) | 33.9%
COc1ccnc(N2CCC3(CC2)[C@H](O)C[C@@H]3OCCN(C)C)n1 | -2.96%
O=c1c2sccc2nc2n1CCN(Cc1ccc(F)c(F)c1)CC2 | 15.72%
Cc1cn2nc(N3CCCC3C(=O)N3CCOCC3)sc2n1 (centres undefined) | -11.41%
Cc1nc2ccnn2c(C)c1CCC(=O)N1CCN(C2CC2)CC1 | 26.4%
CCN(C)C(=O)c1cc(-c2cn(C(C)C)cn2)n2ccccc12 | 73.98%

Structure (SMILES) | INHIBITION
O=C(NCC1CCCCC1)N1C[C@@H]2C[C@@H]1CN2 | -3.1%
COCCN(Cc1cnn(C)c1)Cc1ccc(C)o1 | 12.58%
CCN(CC)S(=O)(=O)N1C[C@@H](c2ccccc2)[C@H]2[C@H]1CCCCCN2C | 20.71%
CN(C[C@@H]1CCC[C@@H]2CN(Cc3cccnc3)C[C@@H]21)C1CC1 | 61.09%
CCN1C(=O)C(c2ccccc2)CC12CCN(c1ncccn1)CC2 (centres undefined) | 30.4%
Cc1nn(Cn2ccc(C(=O)N3CCCCCC3)n2)c(C)c1Cl | 7.68%
CC(C)NC(=O)N1CCN(CC2CC2)CC2(CNC(=O)C2)C1 (centres undefined) | 13.38%
CN(Cc1cnn(C)c1)S(=O)(=O)N1CCCCCC1 | 47.68%
Cc1nc(N2CCCC2)nc2c1CN(C(=O)NC(C)C)CC2 | 60.05%
N[C@@H]1CCC[C@@H](Oc2ccc(F)cc2Oc2ccccc2)[C@@H]1O | 61.99%
COc1ccc(NC(=O)Cn2ccc3c(=O)n(C)ccc32)cc1OC | 52.61%
Cn1cnnc1C1CCCN(c2nc3ccccc3o2)C1 (centres undefined) | 44.25%
Cc1nnsc1C(=O)NCCn1ccc(-c2ccncc2)n1 | -34.54%
Cc1ccc(C(=O)N(C)CCOc2ccccc2F)c(=O)[nH]1 | 54.62%
CC(C)n1[nH]c(=O)c2c1NC(=O)CC2c1cccnc1 (centres undefined) | -35.44%
CCOc1ncccc1C(=O)N1CCCCC1c1nccs1 (centres undefined) | 67.59%
O=C(NCc1ccccn1)NCC(c1ccco1)N1CCCCC1 (centres undefined) | -18.65%
CN1CC(C(=O)NCc2cccnc2OCC(F)(F)F)CC1=O (centres undefined) | 9.21%
O=S(=O)(CCN1CCOC(Cn2cccn2)C1)c1ccccc1 (centres undefined) | -34.9%
O=C1CCC2(CCN(Cc3cscn3)CC2)CN1CC1CCCO1 (centres undefined) | 40.47%
Cc1nn(C)c2nc(N3CCCCC3c3ccc(F)cc3)sc12 (centres undefined) | 8.3%
COc1cc(-n2cccc2)c(Cl)cc1C(=O)NS(C)(=O)=O | 1.06%
Cc1noc(C)c1C(=O)NCCN1CCN(S(C)(=O)=O)CC1 | -41.64%
O=C(C1CCN(c2cccnn2)C1)N1CCOCC1 (centres undefined) | 42.48%
